# Data reported in PubChem BioAssay AID504637 (National Center for Advancing Translational Sciences (NCATS), 2011).
# Out of some 1,100 compounds screened, about 430 (39%) were called active. About 44% were inconclusive and are not listed. The call rests on the fitted dose curve; in most records, active means well fitted inhibition curve with a large enough effect; inconclusive means small, poorly fitted or top-dose-only effect, or effect the other way; inactive means flat fitted curve, though single readings scatter. So high a share suggests a set chosen from earlier hits. Many of the other results were omitted from the sample, so actives are more common in it than they were.
# Target: ATP-dependent 6-phosphofructokinase (Trypanosoma brucei brucei) (UniProt O15648)
# Experiment: Inhibitors of T. brucei phosphofructokinase: Hit Validation; further: nearly all actives have a fitted effect of over 60% in size
# Conditions: purified T. brucei PFK, ADP-Glo luminescence, 45 min; series mostly up to 57.5 µM
# Excerpt: NCGC Assay Overview: Various species of the protozoan family Trypanosomatidae are responsible for a range of serious human diseases in tropical and subtropical areas of the world. […] Many of the disorders caused by trypanosomatids are fatal if left untreated, but most currently used drugs are inefficient and toxic. […] Oxidative metabolism involving the mitochondrial tricarboxylic acid cycle and oxidative phosphorylation are repressed in these parasites, and recent RNA interference (RNAi) experiments have shown that even partial depletion of certain individual glycolytic enzymes can lead to the death of cultured parasites. One such glycolytic enzyme, phosphofructokinase (PFK), catalyzes the formation of fructose-1,6-bisphosphate (F1,6BP) and ADP from fructose-6-phosphate (F6P) and ATP, and in many metabolic circumstances makes an important contribution to the control of flux through the glycolytic pathway. As a specific glycolytic target, PFK is particularly attractive as it catalyzes the first irreversible step in glycolysis, and structural and kinetic studies have shown very substantial and essential differences from corresponding host enzymes, allowing for the discovery of parasite-selective inhibitors. The goal of this screen is to find small-molecule inhibitors of T. brucei PFK using a biochemical assay that measures PFK activity as a function of ADP production. A luminescence-based assay for T. brucei PFK activity has been developed which uses luciferase to detect production of ADP. Traditional luciferase-based nucleotide detection reagents rely on ATP production as a direct substrate for the luciferase reaction; however, PFK catalyzes the transfer of a phosphate from ATP to F6P, resulting in the net depletion of ATP. To directly measure the ADP product of the PFK reaction, we used the ADP-Glo detection kit (Promega), which utilizes two separate reactions to 1) deplete all remaining uncatalyzed ATP and 2) convert all remaining ADP to ATP, which is then detected through a traditional luciferase-coupled reaction. Compounds were screened as a concentration-titration series that ranged from 57uM to 0.7nM. 1. Verlinde, C.L., et al., Glycolysis as a target for the design of new anti-trypanosome drugs. Drug Resist Updat, 2001. 4(1): p. 50-65. 2. Albert, M.A., et al., Experimental and in silico analyses of glycolytic flux control in bloodstream form Trypanosoma brucei. J Biol Chem, 2005. 280(31): p. 28306-15. 3. […] J Mol Biol, 2009. 385(5): p. 1519-33. NIH Molecular Libraries Probe Production Network [MLPCN] NIH Chemical Genomics Center [NCGC] Grant: 1 R03 MH092153-01 PI Name: Malcolm Walkinshaw, University of Edinburgh
# NCGC Assay Protocol Summary: Substrate buffer was dispensed into white, solid 1536-well plates at 3uL/well in 0.1M triethanolamine (TEA) buffer, pH 8.0, containing final concentrations of 5 mM MgCl2, 0.01% Tween20, 0.5 mM fructose-6-phosphate (F6P) and 0.1mM ATP. Then, 23 nL of compounds or DMSO were delivered to each well using a pin tool. One uL T. brucei PFK (0.1M TEA, 0.01% Tween20, 0.1% bovine serum albumin (BSA) and 1.25nM PFK, final concentrations) was then dispensed, and plates were incubated at room temperature for 45 min. The luminescent detection reagent, ADP-Glo (Promega), was then added in two steps: the first reagent, ADP-Glo (which converts remaining uncatalyzed ATP), was added at 2.5uL/well and incubated for ten minutes at room temperature, and the second component, Kinase Detection reagent (which converts ADP to ATP as a substrate for luciferase-based luminescence), was added immediately after at 5uL/well, followed by one final ten minute room temperature incubation. The plates were measured on a ViewLux plate reader for luminescent signal using a clear filter with a one second exposure. The %Activity was determined from the corrected luminescence values. […]
# Potency means the concentration at half of the fitted maximal effect.
# Sequence of ATP-dependent 6-phosphofructokinase (Trypanosoma brucei brucei) (O15648 whole entry, looked up): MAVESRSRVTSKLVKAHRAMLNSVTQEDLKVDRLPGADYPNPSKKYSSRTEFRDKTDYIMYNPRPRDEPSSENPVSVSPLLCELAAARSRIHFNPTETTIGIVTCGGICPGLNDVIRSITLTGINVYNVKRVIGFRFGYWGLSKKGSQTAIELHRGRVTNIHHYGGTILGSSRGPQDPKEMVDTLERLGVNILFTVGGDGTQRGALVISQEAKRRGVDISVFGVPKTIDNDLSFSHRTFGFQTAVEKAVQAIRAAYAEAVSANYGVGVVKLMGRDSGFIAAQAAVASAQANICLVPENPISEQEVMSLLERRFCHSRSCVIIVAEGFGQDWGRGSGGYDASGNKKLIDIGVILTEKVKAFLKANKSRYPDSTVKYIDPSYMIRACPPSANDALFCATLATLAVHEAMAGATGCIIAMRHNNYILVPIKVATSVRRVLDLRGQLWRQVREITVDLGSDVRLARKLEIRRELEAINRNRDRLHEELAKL
row,Compound,Potency
1,O=C(CSc1nc(O)c(Cc2ccccc2)c(=O)[nH]1)Nc1nc2c(s1)CCCC2,16.9 µM (active)
2,Cc1nc(N)nc(SCc2ccc([N+](=O)[O-])cc2)c1N,19 µM (active)
3,O=c1[nH]c(=S)[nH]c2[nH]c(=S)[nH]c12,1.9 µM (active)
4,O=C1CSC(=S)N1c1ccc(Cl)c(Cl)c1,inactive
5,O=C1CSC(=S)N1/N=C/c1ccc(O)c([N+](=O)[O-])c1,inactive
6,Cc1ccc(-c2nn(-c3ccccc3)cc2/C=C2\SC(=S)N(CCCCCC(=O)O)C2=O)o1,30.1 µM (active)
7,C=CC1=C(C(=O)O)N2C(=O)[C@@H](NC(=O)/C(=N\OCC(=O)O)c3csc(N)n3)[C@H]2SC1,4.26 µM (active)
8,O=c1[nH]c2ccccc2n2c(-c3ccccc3)nnc12,13.5 µM (active)
9,O=c1ccnc(Nc2ccc(Cl)cc2)[nH]1,30.1 µM (active)
10,COC(=O)CC(=O)N1CCN(c2ccc(Cl)c(Cl)c2)CC1,26.9 µM (active)
11,Cn1nnnc1NCc1ccc(Cl)c(Cl)c1,23.9 µM (active)
12,CCn1nc(C(=O)NNS(=O)(=O)c2cc(/C=C/C(=O)O)cc(OC)c2OC)c2ccccc2c1=O,inactive
13,CC(C)(C)c1nnc(NC(=O)C2c3ccccc3Oc3ccccc32)s1,26.9 µM (active)
14,C=C(C)C(=O)Nc1cccc(C2=NOC3(C2)C[C@H](C(N)=O)N(C(=O)C(c2ccccc2)c2ccccc2)C3)c1 (some centres not stated),1.9 µM (active)
15,O=[N+]([O-])c1c(NCCO)cc(Sc2nc3ccccc3s2)c2nonc12,1.51 µM (active)
16,Cc1ccc(CC(=O)Nc2ccc(S(=O)(=O)N3CCOCC3)cc2)cc1C,inactive

row,Compound,Potency
1,Cc1ccc(NC(=O)c2cc(-c3ccc(C)o3)nc3ccccc23)nc1,12 µM (active)
2,O=[N+]([O-])/C=C/c1ccc2c(ccn2Cc2ccccc2)c1,23.9 µM (active)
3,Cn1sc(=O)c2cc(S(=O)(=O)NC3CC3)ccc21,21.3 µM (active)
4,O=C(Cc1ccc(Cl)c(Cl)c1)Nc1ccc(SC(F)F)cc1,23.9 µM (active)
5,COc1ccc(N/C=C(\C2OC(=O)c3ccccc32)[N+](=O)[O-])cc1 (configuration not stated),inactive
6,C=C1c2c(Cl)ccc(O)c2C(O)=C2C(=O)[C@]3(O)C(O)=C(C(N)=O)C(=O)[C@@H](N(C)C)[C@@H]3[C@@H](O)C12 (some centres not stated),inactive
7,Cc1nn(Cc2ccc(Cl)c(Cl)c2)c(C)c1NC(=O)c1cc(C2CC2)on1,12 µM (active)
8,O=C(NCc1ccc(Cl)c(Cl)c1)c1cccnc1,26.9 µM (active)
9,Cc1ccccc1CN1C[C@@H]2C[C@@H](c3cn(C)nc3-c3ccccc3)N3CCC[C@@]23C1=O,inactive
10,N#Cc1cccc(CSc2ncnc(N)n2)c1,26.9 µM (active)
11,O=C(COC(=O)CCC(=O)c1cccs1)NCc1ccco1,inactive
12,O=C(Cc1ccc([N+](=O)[O-])cc1)N/N=C/c1ccco1,23.9 µM (active)
13,FC(F)(F)C1CCCN(c2nsc3ccccc23)C1 (configuration not stated),4.26 µM (active)
14,Cc1c(C)c2ccc(OCC(=O)N3CCN(c4cccc(Cl)c4)CC3)cc2oc1=O,8.49 µM (active)
15,Cc1cccc(-n2c(N)c(C(=O)N3CCN(C)CC3)sc2=S)c1,13.5 µM (active)
16,OCCN1CCN(C(=S)c2ccc(-c3ccccc3)cc2)CC1,26.9 µM (active)
